For 13 molecules, composite z-score and composite Z-score results are on record in PubChem BioAssay.

One experiment deals with Albumin (Bos taurus) (UniProt P02769). The experiment is described as follows: compounds binding labelled BSA control protein – biochemical, small-molecule microarray, Alexa647 label, 635/667 nm fluorescence, artefact control for SMM control protein annotation, profiling panel (AID 1118).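 Also: score merges 667 nm emission intensity and signal-to-noise per printed compound spot.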 To be noted: BSA-A647 binding, fluorescence 635 nm, higher = more signal.
Chain of Albumin (Bos taurus) (P02769 whole entry, looked up): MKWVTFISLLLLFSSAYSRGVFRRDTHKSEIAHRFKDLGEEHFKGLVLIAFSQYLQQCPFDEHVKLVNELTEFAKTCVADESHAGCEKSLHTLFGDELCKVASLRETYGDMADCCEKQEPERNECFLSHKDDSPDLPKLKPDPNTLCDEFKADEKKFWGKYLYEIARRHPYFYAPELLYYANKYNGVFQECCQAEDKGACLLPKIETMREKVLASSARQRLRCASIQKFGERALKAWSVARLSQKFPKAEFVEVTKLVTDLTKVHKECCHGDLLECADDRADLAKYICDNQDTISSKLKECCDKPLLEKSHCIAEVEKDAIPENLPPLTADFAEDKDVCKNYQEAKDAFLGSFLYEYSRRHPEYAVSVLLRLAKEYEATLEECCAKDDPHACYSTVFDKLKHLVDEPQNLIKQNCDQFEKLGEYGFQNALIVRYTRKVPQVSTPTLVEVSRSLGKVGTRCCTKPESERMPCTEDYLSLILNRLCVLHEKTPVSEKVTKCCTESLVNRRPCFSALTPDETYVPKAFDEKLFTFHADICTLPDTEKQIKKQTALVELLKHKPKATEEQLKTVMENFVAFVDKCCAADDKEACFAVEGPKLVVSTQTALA
Experiment [1] in a line: probe aXIP binding to arrayed compounds – biochemical, NeuroSMM set, 635/667 nm fluorescence, primary screen (AID 1119).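 Also: probe is the protein aXip251-270 applied at 1 µg/mL to compound-printed slides; binding of probe to printed compounds measured as 667 nm fluorescence plus signal to noise.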 The conditions noted are these: small-molecule microarray, higher = more signal, called active from +8 up or from −8 down.
A short description of experiment [2]: probe aNOTCH3 binding on compound microarray – biochemical, small-molecule microarray, 635/667 nm fluorescence, primary screen (AID 1120).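 Also: probe is a biotin-tagged antibody raised against NOTCH3 rather than NOTCH3 protein; score merges spot fluorescence near 667 nm with spot signal to noise.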 The conditions noted are these: higher = more signal.
Experiment [3] can be described thus: probe aNOTCH2 binding on compound microarray – biochemical, small-molecule microarray, 635/667 nm fluorescence, primary screen (AID 1121).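 Also: score merges feature fluorescence read at 667 nm with its signal to noise.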 To be noted: higher = more signal.
In experiment [4] the target is Carbonic anhydrase 2 (Homo sapiens) (UniProt P00918). The experiment is described as follows: compounds binding carbonic anhydrase 2 – biochemical, small-molecule microarray, Alexa647-labelled CAII, profiling panel (AID 1122). To be noted: CAII-A647 binding fluorescence, higher = more signal.
Experiment [5] in a line: COS7 lysate on small-molecule microarray, probe aHis, 635 nm (AID 1123).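 Also: z-score combines 667nm fluorescence intensity with signal-to-noise per printed compound spot.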 To be noted: COS7 cell lysate, fluorescence, higher = more signal.
A short description of experiment [6]: probe aLAP1 signal on lysate-treated microarray – cell lysate, small-molecule microarray, COS7 lysate, primary screen (AID 1124).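 Also: lysate comes from COS7 cells expressing LAP1 and is applied at 0.3 µg/mL; score merges spot fluorescence near 667 nm with signal-to-noise over triplicate slides.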 The conditions noted are these: probe aLAP1, fluorescence, higher = more signal.
In a further experiment the test system is Sam68 (KHDRBS1). In words: compounds binding KHDRBS1 protein – biochemical, small-molecule microarray, 635 nm fluorescence, primary screen (AID 1125).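 Also: score merges 667 nm channel intensity with signal to noise over triplicate slides.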 The conditions noted are these: higher = more signal.
The test system of experiment [7] is Chordin-like protein 2 (CHRDL2). The experiment is described as follows: compounds binding chordin-like 2 – biochemical, small-molecule microarray, 635 nm fluorescence, primary screen (AID 1126).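 Also: printed compound slides probed with Chrdl2 protein at 4 µg/mL for 1 h at 4 C; score merges 667 nm emission intensity with signal to noise over three replicate slides.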 The conditions noted are these: fluorescence 635 nm, higher = more signal.
Experiment [8] addresses Concanavalin-A (Canavalia ensiformis) (UniProt P02866). In words: compounds binding concanavalin A lectin – biochemical, small-molecule microarray, Alexa647 label, 635 nm, artefact control for SMM control protein annotation, primary screen (AID 1127).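 Also: z combines 667 nm emission intensity with signal-to-noise across three replicate slides.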 To be noted: ConA-A647 binding fluorescence, higher = more signal.

Structures are written as SMILES. Active and inactive are the calls of the source.

Chain of Concanavalin-A (Canavalia ensiformis) (P02866 whole entry, looked up): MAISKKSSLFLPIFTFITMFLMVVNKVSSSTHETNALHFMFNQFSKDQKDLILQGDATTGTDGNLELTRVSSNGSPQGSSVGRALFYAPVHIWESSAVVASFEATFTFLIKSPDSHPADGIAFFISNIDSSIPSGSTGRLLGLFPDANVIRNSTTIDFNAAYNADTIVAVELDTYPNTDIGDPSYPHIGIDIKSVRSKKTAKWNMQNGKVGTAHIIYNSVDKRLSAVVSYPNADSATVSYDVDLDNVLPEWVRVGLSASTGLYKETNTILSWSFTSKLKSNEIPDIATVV

On to `COc1ccc(COC2OC[C@]3(C)[C@H]4C5=C(CN3C(=O)OC(C)(C)C)[C@H](C)C(CO)C(CO)C5CC[C@@H]24)cc1` (stereo not given in full), for which the composite z-score with Albumin (Bos taurus) is 0.73; in [2] it was 0.339; in [3] it was 0.191; in experiment [4], 0.513; in experiment [5], 0.814; in experiment [6] it was 0.846. Also, the composite z-score was 0.567 with Sam68 (KHDRBS1), -0.888 in [7] and 0.927 in experiment [8]. Also, in experiment [1], the composite Z-score is 0.086 (inactive).
As for `CC(=O)N1Cc2ccccc2C[C@@]2(COC(c3ccc(OCCCO)cc3)=N2)C1=O`, the composite z-score with Albumin (Bos taurus) stood at 0.707; in experiment [2], 0.286; in experiment [3], 0.16; in [4] it was 0.669; in experiment [5] it was 2.38; in [6], 0.16. The composite z-score in the experiment with Sam68 (KHDRBS1) stood at 1.3; in experiment [7], 0.341; in experiment [8], 1.15. For the same molecule, in [1], the composite Z-score is -0.151 (inactive).
As for `O=C1c2ccccc2[C@@]2(Cc3ccccc3N(CC(F)(F)F)C2=O)[C@H](c2ccc(CO)cc2)N1Cc1ccccc1Cl`, the composite z-score with Albumin (Bos taurus) was -0.465; in experiment [2], -0.191; in experiment [3], -0.228; in [4] it was -0.227; in experiment [5], -0.0414; in experiment [6], -0.153. Also, the composite z-score in the experiment with Sam68 (KHDRBS1) worked out at 0.428; in [7] it was 0.929; in experiment [8] it was 0.409. The composite Z-score in experiment [1] was 0.142 (inactive).
On to `C[N+](C)(C)CCCCNC(=O)[C@H]1C[C@H]2C(=O)N[C@@H](Cc3ccccc3)C(=O)N2[C@H]1c1ccc(O)cc1`, for which the composite z-score with Albumin (Bos taurus) is -1.16; in experiment [2] it was -0.0343; in experiment [3], -0.167; in [4], 0.358; in experiment [5] it was 0.396; in experiment [6], 0.0021. The results for the composite z-score (with Sam68 (KHDRBS1); in experiment [7]; in experiment [8]) were 0.247, 1.05 and 0.274, respectively. For the same molecule, in experiment [1], the composite Z-score is 0.474 (inactive).
Consider `CC(C)c1ccc(NN2C(C(O)c3cc(C(F)(F)F)cc(C(F)(F)F)c3)C=CC3C(=O)N(c4ccccc4)C(=O)C32)cc1` (stereo not given), for which the composite z-score with Albumin (Bos taurus) stood at 0.588; in experiment [2], 0.0203; in [3] it was 0.0506; in experiment [4], 0.489; in experiment [5], 2.43; in [6], 0.152. The values for the composite z-score (in the experiment with Sam68 (KHDRBS1); in experiment [7]; in experiment [8]) were 0.924, -0.219 and 0.568, respectively. Besides, the composite Z-score in experiment [1] was -0.117 (inactive).
For `C=CCOC(=O)[C@@H]1[C@H]2C(=O)O[C@H](c3ccccc3)[C@H](c3ccccc3)N2[C@H](c2ccc(OCCOC(=O)[C@@H]3C[C@@H]4C(=O)N5CCC[C@H]5C(=O)N4[C@@H]3c3ccc(O)cc3)cc2)[C@@]12C(=O)Nc1ccc(I)cc12`, the composite z-score was 0.71 with Albumin (Bos taurus); -0.0831 in experiment [2]; -0.145 in experiment [3]; 0.419 in experiment [4]; 1.33 in experiment [5]; -0.0072 in experiment [6]. In addition, the composite z-score in the experiment on Sam68 (KHDRBS1) was found to be 1.19; in experiment [7] it was 0.593; in [8] it was 1.12. The composite Z-score in [1] was 1.23 (inactive).
Consider `[N-]=[N+]=NCc1ccccc1[C@@H]1OC(c2ccc(OCCCO)cc2)=N[C@]1(CCS(=O)(=O)c1ccccc1)C(=O)NCCN1CCOCC1`, for which the composite z-score in the experiment with Albumin (Bos taurus) turned out to be 0.899; in experiment [2], 0.576; in experiment [3] it was 0.0476; in experiment [4], 0.634; in experiment [5], 2.86; in [6], 0.623. In addition, the composite z-score with Sam68 (KHDRBS1) was found to be 1.3; in experiment [7] it was 0.207; in [8], 1.1. Further, the composite Z-score in experiment [1] was 1.31 (inactive).
Turning to `COCCOC(=O)N1C(=O)[C@@]2(c3cc(C#CC4=CCCCC4)ccc31)[C@H](C(=O)Nc1nc3ccccc3s1)[C@H]1C(=O)O[C@H](c3ccccc3)[C@H](c3ccccc3)N1[C@@H]2c1ccccc1OCCO`, the composite z-score in the experiment with Albumin (Bos taurus) was 0.657; in experiment [2], 0.757; in experiment [3], 0.248; in [4], 0.188; in experiment [5], 1.1; in [6], -0.123. Further, the composite z-score was determined as 1.13 in the experiment with Sam68 (KHDRBS1), 0.367 in experiment [7] and 1.14 in experiment [8]. Further, in experiment [1], the composite Z-score is -0.478 (inactive).
For the molecule `O=C1NC(=O)C2C1C=CC(C(O)c1cccc3ccccc13)N2Nc1ccccn1` (stereo not given), the composite z-score with Albumin (Bos taurus) was 0.421; in experiment [2], 0.138; in [3], -0.0966; in [4] it was 0.553; in experiment [5], 0.296; in [6], 0.447. Moreover, the results for the composite z-score (with Sam68 (KHDRBS1); in [7]; in experiment [8]) were 0.0488, 0.394 and 0.506, respectively. The composite Z-score in experiment [1] was 0.0886 (inactive).
`O=C1OCC=C[C@H]2OC34C=CCN(CCN5CCOCC5)C(=O)[C@H]3N(CCCO)C(=O)[C@@H]4[C@@H]12` (stereo not given in full): the composite z-score in the experiment with Albumin (Bos taurus) was 0.416; in [2] it was -0.206; in experiment [3], -0.122; in experiment [4], -0.0692; in experiment [5], 0.357; in experiment [6] it was -0.126. The composite z-score in the experiment on Sam68 (KHDRBS1) worked out at 0.356; in experiment [7], 0.0732; in experiment [8], 0.551. Moreover, the composite Z-score in experiment [1] was 0.103 (inactive).
`CN1C(=O)C2C=CC(C(O)c3cccs3)N(Nc3ccccc3)C2C1=O` (stereo not given): the composite z-score in the experiment with Albumin (Bos taurus) was 0.95; in experiment [2], 0.0873; in experiment [3] it was -0.0856; in [4], 0.831; in [5] it was 1.87; in experiment [6], -0.0235. Besides, the composite z-score in the experiment with Sam68 (KHDRBS1) was 0.186; in experiment [7] it was 0.0907; in experiment [8], 0.442. Besides, in experiment [1], the composite Z-score is -0.227 (inactive).
For `CC(C)(C)OC(=O)CC[C@]1(C(=O)NCC(O)CO)COC(c2ccc(OCCCO)cc2)=N1` (stereo not given in full), the composite z-score with Albumin (Bos taurus) was 0.693; in [2] it was 0.0425; in [3], -0.106; in experiment [4], 0.828; in experiment [5], 2.68; in experiment [6] it was -0.45. Also, the composite z-score in the experiment on Sam68 (KHDRBS1) is 0.949; in [7], -1.53; in [8] it was 0.504. In addition, the composite Z-score in [1] was 0.0333 (inactive).
Regarding `CCCCN1CC=CC23O[C@@H]4/C=C\CCC(C)OC(=O)C4[C@H]2C(=O)N(CCCCCO)[C@@H]3C1=O` (stereo not given in full), the composite z-score with Albumin (Bos taurus) was -1.05; in experiment [2] it was -0.422; in [3] it was -0.126; in experiment [4] it was 0.867; in experiment [5] it was -0.427; in experiment [6], 1.34. Further, the composite z-score with Sam68 (KHDRBS1) is -0.287; in experiment [7] it was -1.4; in experiment [8] it was -1.09. For the same molecule, the composite Z-score in experiment [1] is 0.114 (inactive).
